# Reference: publication PMC11062922 (Nature Chemical Biology, 2023)
# Where two headings read alike, the source gives them in different places.
# Columns and labels:
# AAK1 = tested on: AAK1; parameters: species or system human, MV4-11 + K-562 + COLO205 + SK-N-BE2 + OVCAR-8; conditions: read-out: apparent Kd, n = 1
# BMP2K = tested on: BMP2K; parameters: species or system human, MV4-11 + K-562 + COLO205 + SK-N-BE2 + OVCAR-8; conditions: read-out: apparent Kd, n = 1
# CLK1 = tested on: CLK1; parameters: species or system human, MV4-11 + K-562 + COLO205 + SK-N-BE2 + OVCAR-8; conditions: read-out: apparent Kd, n = 1
# CLK4 = tested on: CLK4; parameters: species or system human, MV4-11 + K-562 + COLO205 + SK-N-BE2 + OVCAR-8; conditions: read-out: apparent Kd, n = 1
# CSNK2A1;CSNK2A3 = tested on: CSNK2A1;CSNK2A3; parameters: species or system human, MV4-11 + K-562 + COLO205 + SK-N-BE2 + OVCAR-8; conditions: read-out: apparent Kd, n = 1
# CSNK2A2 = tested on: CSNK2A2; parameters: species or system human, MV4-11 + K-562 + COLO205 + SK-N-BE2 + OVCAR-8; conditions: read-out: apparent Kd, n = 1
# GAK = tested on: GAK; parameters: species or system human, MV4-11 + K-562 + COLO205 + SK-N-BE2 + OVCAR-8; conditions: read-out: apparent Kd, n = 1
# MELK = tested on: MELK; parameters: species or system human, MV4-11 + K-562 + COLO205 + SK-N-BE2 + OVCAR-8; conditions: read-out: apparent Kd; compound concentrations:100 nM and 1000 nM (sheet 'Samples'); n = 1
# Q6ZSR9 = Q6ZSR9 (human, UniProt Q6ZSR9); parameters: species or system MV4-11 + K-562 + COLO205 + SK-N-BE2 + OVCAR-8; conditions: read-out: apparent Kd, n = 1
# Q6ZSR9, sequence (Q6ZSR9 whole entry, looked up): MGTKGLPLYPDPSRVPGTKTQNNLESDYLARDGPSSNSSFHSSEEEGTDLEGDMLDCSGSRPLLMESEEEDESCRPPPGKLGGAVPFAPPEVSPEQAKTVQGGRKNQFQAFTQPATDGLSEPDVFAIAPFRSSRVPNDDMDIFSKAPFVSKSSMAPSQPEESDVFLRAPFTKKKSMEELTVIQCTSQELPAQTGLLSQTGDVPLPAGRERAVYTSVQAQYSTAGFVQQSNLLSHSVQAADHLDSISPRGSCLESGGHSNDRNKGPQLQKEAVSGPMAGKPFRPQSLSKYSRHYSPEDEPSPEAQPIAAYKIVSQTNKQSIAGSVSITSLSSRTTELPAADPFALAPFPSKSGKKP
# RET = tested on: RET; parameters: species or system human, MV4-11 + K-562 + COLO205 + SK-N-BE2 + OVCAR-8; conditions: read-out: apparent Kd, n = 1
# NUAK1 = tested on: NUAK1; parameters: species or system human, MV4-11 + K-562 + COLO205 + SK-N-BE2 + OVCAR-8; conditions: read-out: apparent Kd, n = 1
# PAK4 = tested on: PAK4; parameters: species or system human, MV4-11 + K-562 + COLO205 + SK-N-BE2 + OVCAR-8; conditions: read-out: apparent Kd; compound concentrations:100 nM and 1000 nM (sheet 'Samples'); n = 1
# PRKAG1 = tested on: PRKAG1; parameters: species or system human, MV4-11 + K-562 + COLO205 + SK-N-BE2 + OVCAR-8; conditions: read-out: apparent Kd; compound concentrations:100 nM and 1000 nM (sheet 'Samples'); n = 1
# SIK2 = tested on: SIK2; parameters: species or system human, MV4-11 + K-562 + COLO205 + SK-N-BE2 + OVCAR-8; conditions: read-out: apparent Kd; compound concentrations:100 nM and 1000 nM (sheet 'Samples'); n = 1
# PKN1 = tested on: PKN1; parameters: species or system human, MV4-11 + K-562 + COLO205 + SK-N-BE2 + OVCAR-8; conditions: read-out: apparent Kd; compound concentrations:100 nM and 1000 nM (sheet 'Samples'); n = 1
# FLT4 = tested on: FLT4; parameters: species or system human, MV4-11 + K-562 + COLO205 + SK-N-BE2 + OVCAR-8; conditions: read-out: apparent Kd, compound concentrations: 100 nM and 1000 nM (sheet 'Samples'), n = 1
# GSK3A = tested on: GSK3A; parameters: species or system human, MV4-11 + K-562 + COLO205 + SK-N-BE2 + OVCAR-8; conditions: read-out: apparent Kd, n = 1
# GSK3B = tested on: GSK3B; parameters: species or system human, MV4-11 + K-562 + COLO205 + SK-N-BE2 + OVCAR-8; conditions: read-out: apparent Kd, n = 1
# PKN3 = tested on: PKN3; parameters: species or system human, MV4-11 + K-562 + COLO205 + SK-N-BE2 + OVCAR-8; conditions: read-out: apparent Kd; compound concentrations:100 nM and 1000 nM (sheet 'Samples'); n = 1
# [1] = compound concentrations:100 nM and 1000 nM (sheet 'Samples')
smiles,measurement,setting,value
CN(C)CC(O)COc1ccc(Nc2nccc(-c3cnn4nc(N5CCOCC5)ccc34)n2)cc1 (centres unmarked) [GW767488X],potency estimated from few doses,AAK1; [1],23.6 nM
same,potency estimated from few doses,BMP2K; [1],180 nM
same,potency estimated from few doses,CLK1; [1],54.1 nM
same,potency estimated from few doses,CLK4; [1],34.2 nM
same,potency estimated from few doses,CSNK2A1;CSNK2A3; [1],105 nM
same,potency estimated from few doses,CSNK2A2; [1],57.1 nM
same,potency estimated from few doses,GAK; [1],378 nM
same,potency estimated from few doses,MELK,1490 nM
same,potency estimated from few doses,Q6ZSR9; [1],29.6 nM
CNc1cc(-c2ccc3c(N)n[nH]c3c2)nc(N)n1 [GSK2224810A],potency estimated from few doses,AAK1; [1],781 nM
same,potency estimated from few doses,BMP2K; [1],1040 nM
same,potency estimated from few doses,CLK1; [1],314 nM
same,potency estimated from few doses,CLK4; [1],154 nM
same,potency estimated from few doses,MELK,898 nM
same,potency estimated from few doses,Q6ZSR9; [1],687 nM
same,potency estimated from few doses,RET; [1],1070 nM
O=C(O)C(F)(F)F.O=c1[nH]ccc2nc(N[C@@H]3CCNC3)nc(Nc3cc(Cl)cc(Cl)c3)c12 [GSK2188764A],potency estimated from few doses,AAK1; [1],114 nM
same,potency estimated from few doses,BMP2K; [1],749 nM
same,potency estimated from few doses,CSNK2A1;CSNK2A3; [1],239 nM
same,potency estimated from few doses,CSNK2A2; [1],585 nM
same,potency estimated from few doses,MELK,765 nM
same,potency estimated from few doses,NUAK1; [1],27.4 nM
same,potency estimated from few doses,PAK4,11 nM
same,potency estimated from few doses,PRKAG1,799 nM
same,potency estimated from few doses,Q6ZSR9; [1],151 nM
same,potency estimated from few doses,RET; [1],1350 nM
same,potency estimated from few doses,SIK2,1440 nM
Cl.Cl.NC[C@H](CC1CCCCC1)NC(=O)c1ccc(-c2ccnc3[nH]ccc23)s1.NC[C@H](CC1CCCCC1)NC(=O)c1ccc(-c2ccnc3[nH]ccc23)s1 [GSK1581428A],potency estimated from few doses,AAK1; [1],54.5 nM
same,potency estimated from few doses,PKN1,538 nM
same,potency estimated from few doses,Q6ZSR9; [1],62.7 nM
Cl.Nc1nc(-c2ccc3c(c2)C(=Cc2cc(Br)c(O)c(Br)c2)C(=O)N3)cs1 [GW407323A],potency estimated from few doses,"AAK1; compound concentrations: 100 nM and 1000 nM (sheet 'Samples'), CATDS: 6.1735676660854701E-2",169 nM
same,potency estimated from few doses,"BMP2K; compound concentrations: 100 nM and 1000 nM (sheet 'Samples'), CATDS: 9.5342393431140995E-2",73.6 nM
same,potency estimated from few doses,"CLK1; compound concentrations: 100 nM and 1000 nM (sheet 'Samples'), CATDS: 4.62979117088285E-2",333 nM
same,potency estimated from few doses,"CLK4; compound concentrations: 100 nM and 1000 nM (sheet 'Samples'), CATDS: 8.6707828980110799E-2",87 nM
same,potency estimated from few doses,"CSNK2A1;CSNK2A3; compound concentrations: 100 nM and 1000 nM (sheet 'Samples'), CATDS: 5.7367661207528599E-2",199 nM
same,potency estimated from few doses,"CSNK2A2; compound concentrations: 100 nM and 1000 nM (sheet 'Samples'), CATDS: 4.5506088174881797E-2",349 nM
same,potency estimated from few doses,"Q6ZSR9; compound concentrations: 100 nM and 1000 nM (sheet 'Samples'), CATDS: 5.6700337610390401E-2",204 nM
NS(=O)(=O)c1ccc(N/C=C2\C(=O)Nc3ccc4ncsc4c32)cc1 [GW297361X],potency estimated from few doses,"AAK1; compound concentrations: 100 nM and 1000 nM (sheet 'Samples'), CATDS: 4.1332868698359997E-2",785 nM
same,potency estimated from few doses,"BMP2K; compound concentrations: 100 nM and 1000 nM (sheet 'Samples'), CATDS: 4.6280622165998701E-2",615 nM
same,potency estimated from few doses,"CLK4; compound concentrations: 100 nM and 1000 nM (sheet 'Samples'), CATDS: 3.6697746350308501E-2",1050 nM
same,potency estimated from few doses,"CSNK2A1;CSNK2A3; compound concentrations: 100 nM and 1000 nM (sheet 'Samples'), CATDS: 3.0344109186555501E-2",1830 nM
same,potency estimated from few doses,"CSNK2A2; compound concentrations: 100 nM and 1000 nM (sheet 'Samples'), CATDS: 3.6316988085140701E-2",1070 nM
same,potency estimated from few doses,"NUAK1; compound concentrations: 100 nM and 1000 nM (sheet 'Samples'), CATDS: 0.30685592880619",33.6 nM
same,potency estimated from few doses,"Q6ZSR9; compound concentrations: 100 nM and 1000 nM (sheet 'Samples'), CATDS: 3.8953206873676101E-2",902 nM
COc1cc[nH]c1/C=C1\C(=O)Nc2ccc([N+](=O)[O-])c(N3CC[C@@H](O)C3)c21 [RO0504985-000],potency estimated from few doses,"AAK1; compound concentrations: 100 nM and 1000 nM (sheet 'Samples'), CATDS: 0.119322014743116",46.2 nM
same,potency estimated from few doses,"BMP2K; compound concentrations: 100 nM and 1000 nM (sheet 'Samples'), CATDS: 0.146188418361926",33 nM
same,potency estimated from few doses,FLT4; CATDS: 3.5350973360848997E-2,1020 nM
same,potency estimated from few doses,"GSK3A; compound concentrations: 100 nM and 1000 nM (sheet 'Samples'), CATDS: 6.9215882134984696E-2",143 nM
same,potency estimated from few doses,"GSK3B; compound concentrations: 100 nM and 1000 nM (sheet 'Samples'), CATDS: 8.07850710279054E-2",99.7 nM
same,potency estimated from few doses,"NUAK1; compound concentrations: 100 nM and 1000 nM (sheet 'Samples'), CATDS: 0.113358948941002",50.6 nM
same,potency estimated from few doses,"Q6ZSR9; compound concentrations: 100 nM and 1000 nM (sheet 'Samples'), CATDS: 0.13185454777653499",39 nM
Cc1occc1-c1nc(N)c(OC[C@@H](N)Cc2c[nH]c3ccccc23)cc1-c1cc2c(C)n[nH]c2cn1 [GSK1660450B],potency estimated from few doses,AAK1; [1],1070 nM
same,potency estimated from few doses,CLK1; [1],339 nM
same,potency estimated from few doses,CLK4; [1],441 nM
same,potency estimated from few doses,GAK; [1],38.2 nM
same,potency estimated from few doses,GSK3A; [1],273 nM
same,potency estimated from few doses,GSK3B; [1],62.6 nM
same,potency estimated from few doses,PKN1,87.6 nM
same,potency estimated from few doses,PKN3,845 nM
same,potency estimated from few doses,Q6ZSR9; [1],1670 nM
same,potency estimated from few doses,SIK2,427 nM
Cl.Cn1cc(C2=C(c3c4n(c5ccccc35)CCNC4)C(=O)NC2=O)c2ccccc21 [RO0318365-001],potency estimated from few doses,"AAK1; compound concentrations: 100 nM and 1000 nM (sheet 'Samples'), CATDS: 5.2349611072723602E-2",1480 nM
same,potency estimated from few doses,FLT4; CATDS: 5.0705018296343198E-2,1610 nM
same,potency estimated from few doses,"GAK; compound concentrations: 100 nM and 1000 nM (sheet 'Samples'), CATDS: 6.7472142671723495E-2",831 nM
same,potency estimated from few doses,"GSK3A; compound concentrations: 100 nM and 1000 nM (sheet 'Samples'), CATDS: 0.111142354700942",357 nM
same,potency estimated from few doses,"GSK3B; compound concentrations: 100 nM and 1000 nM (sheet 'Samples'), CATDS: 0.121394136436775",314 nM
same,potency estimated from few doses,"Q6ZSR9; compound concentrations: 100 nM and 1000 nM (sheet 'Samples'), CATDS: 5.14338241951754E-2",1550 nM
same,potency estimated from few doses,"RET; compound concentrations: 100 nM and 1000 nM (sheet 'Samples'), CATDS: 5.70762931789019E-2",1190 nM
